# Measured values published in PubChem BioAssay (NCATS).
# Values without a mark were called inactive. Inconclusive results are not listed. Entries that show only a call come without a potency. Calls of active or inactive are those of the source. Calls follow the shape of the dose curve; as a rule, active = well fitted curve in the direction sought with a large enough effect; inconclusive = small, poorly fitted or top-dose-only effect, or another doubt; inactive = no such curve, though single readings can be large; an effect the other way counts as inactive or inconclusive.
# Tests used:
# [1] = biological target: Glutathione peroxidase 1 (Homo sapiens) (UniProt P07203); test: Primary qHTS Assay for Inhibitors of Recombinant Selenoprotein Glutathione Peroxidase 1 (GPX1) (AID 1845191); also: nearly all actives have a fitted effect of over 65% in size
# Sequence of Glutathione peroxidase 1 (Homo sapiens) (P07203 whole entry, looked up): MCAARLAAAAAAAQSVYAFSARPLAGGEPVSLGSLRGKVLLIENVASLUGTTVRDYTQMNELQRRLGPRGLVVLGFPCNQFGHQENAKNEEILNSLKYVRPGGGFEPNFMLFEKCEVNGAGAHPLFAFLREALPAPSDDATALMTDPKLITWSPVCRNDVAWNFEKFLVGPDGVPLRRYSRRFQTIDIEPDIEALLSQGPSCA
# Procedure, shortened: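 GPX1 10 nM, GR 100 nM, GSH 1 mM, NADPH 0.5 mM, CHP 0.5 mM (final). 30-min cpd preincubation, RT. Ex340/Em450 read t=0, t=15 min.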
# [2] = biological target: Phospholipid hydroperoxide glutathione peroxidase GPX4 (Homo sapiens) (UniProt P36969); test: Primary qHTS Assay for Inhibitors of Recombinant Selenoprotein Glutathione Peroxidase 4 (GPX4) (AID 1845192); also: nearly all actives have a fitted effect of over 65% in size; as to activity change, negative = inhibition: series mostly up to about 50 µM
# Sequence of Phospholipid hydroperoxide glutathione peroxidase GPX4 (Homo sapiens) (P36969 whole entry, looked up): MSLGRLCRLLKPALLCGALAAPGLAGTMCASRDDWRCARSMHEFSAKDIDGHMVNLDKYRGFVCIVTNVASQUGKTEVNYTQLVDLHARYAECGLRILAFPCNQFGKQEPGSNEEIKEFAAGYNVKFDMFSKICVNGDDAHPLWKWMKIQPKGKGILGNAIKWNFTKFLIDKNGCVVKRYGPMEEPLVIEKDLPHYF
# Procedure, shortened: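 qHTS, GR-coupled: GPX4 200 nM + cpd 30 min RT → GSH 1 mM, NADPH 0.5 mM, GR 100 nM → CHP 0.5 mM start; fluor 340/450 at t0 and t15 min; no-enzyme wells as control.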
# [3] = biological target: Luciferin 4-monooxygenase (Photinus pyralis) (UniProt P08659); test: Primary firefly luciferase (FLuc) qHTS assay for identification of artifact compounds. (AID 1845220); also: nearly all actives have a fitted effect of over 60% in size; as to activity change, negative = inhibition: series mostly up to about 54 µM
# Procedure, shortened: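 In this counter-screen for luciferase artifacts, test compounds met substrate (10 uM each luciferin and ATP) before 10 nM enzyme started the reaction. Light output was measured 5 min later.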
# [4] = Primary fluorescence-based thiol-reactive (MSTI) qHTS assay for identification of artifact compounds. (AID 1845221); also: nearly all actives have a fitted effect of over 65% in size; also: potency is read from the fitted curve at half-maximal effect;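 as to activity change, negative = thiol reactive: series mostly up to about 54 µM; thiol-reactive compounds lower the probe fluorescence signal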
# Procedure, shortened: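 Curve-fitted percent inhibition (4-parameter Hill) derived from fluorescence, Ex 525/Em 598 nm, scaled with Acetyl-MSTI and MSTI; 1 h incubation at room temperature.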
# [5] = tested on: Nanoluciferase (engineered Oplophorus gracilirostris luciferase); test: Primary Nanoluciferase (NLuc) qHTS assay for identification of artifact compounds. (AID 1845222); also: potency is read from the fitted curve at half-maximal effect;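 as to activity, negative = inhibition: NLuc secreted into diluted conditioned medium of S16 cells; series mostly up to about 54 µM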
# Procedure, shortened: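 Using secreted nanoluciferase in S16 culture medium (0.22 um filtered, 1:55 dilution), compounds were preincubated 15 min at RT. Signal was generated with Nano-Glo reagent (1:100) over 5 min.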
# [6] = Primary redox qHTS assay for identification of artifact compounds. (AID 1845223); also: potency is read from the fitted curve at half-maximal effect
# Procedure, shortened: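 Redox-cycling detection via DTT (250 uM final) oxidation coupled to Amplex Red (25 uM)/HRP (250 mU/mL) in HBSS. 15 min preincubation plus 30 min after DTT, room temperature. Ex/Em 525/598 nm; 4-parameter Hill fit against DMSO and 10 uM DA3003.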
SMILES,Potency [1],Potency [2],Potency [3],Potency [4],Potency [5],Potency [6],"activity, negative = inhibition [1]","activity change, negative = inhibition [2]","activity change, negative = inhibition [3]","activity change, negative = thiol reactive [4]","activity, negative = inhibition [5]",redox activity (% of DA3003) [6]
COc1ccc2[nH]c(=O)c3c(c2c1)OC(C)(C)C=C3,inactive,inactive,inactive,inactive,inactive,inactive,–,–,–,–,–,–
O=C(NCCN1CCN(c2cccc3c2OCCO3)CC1)c1ccc(F)cc1,inactive,inactive,inactive,inactive,inactive,inactive,–,–,–,–,–,–
CC(C)=CCCC1(C)/C=C/C(OC(=O)C=C(C)C)C(C)(O)/C=C/C(=O)/C(CO)=C\C1 (configuration not stated),inactive,inactive,inactive,inactive,inactive,inactive,–,–,–,–,–,–
CC(C)(O)C1CC(=O)C2(C)C(CCC3(C)C(c4ccoc4)OC(=O)C4OC432)C12CCC(=O)OC2 (configuration not stated),inactive,inactive,inactive,inactive,inactive,inactive,–,–,–,–,–,–
COC(=O)C[C@H]1C(C)(C)[C@H](OC(=O)c2ccccc2)C2CC3=C4CC(=O)O[C@@H](c5ccoc5)[C@]4(C)CCC3[C@@]1(C)C2=O (some centres not stated),inactive,inactive,inactive,inactive,inactive,inactive,–,–,–,–,–,–
O=C(NC1(c2ccccc2)CC1)c1c(CN2CCC(N3CCCCC3)CC2)c(-c2cccc(C(F)(F)F)c2)nc2cc(Br)ccc12,inactive,inactive,inactive,inactive,inactive,inactive,–,–,–,–,–,–
CC[C@H]1CN(c2nc(N)c(C(N)=O)nc2Cl)CCN1C1CCN(Cc2ccc(Cl)cc2)CC1,inactive,inactive,inactive,inactive,inactive,inactive,–,–,–,–,–,–
COc1ccccc1S(=O)(=O)Nc1ccc2c(c1)CN(C)C(=O)N2,inactive,inactive,inactive,inactive,inactive,inactive,–,–,–,–,–,–
COc1cccc(-c2cc(F)ccc2C2Cc3nc(N)nc(C)c3C(=O)N2)n1 (configuration not stated),inactive,inactive,inactive,inactive,inactive,inactive,–,–,–,–,–,–
NS(=O)(=O)c1ccc(N2CCN(CC[C@@H]3OCCc4ccccc43)CC2)cc1,inactive,inactive,inactive,inactive,inactive,inactive,–,–,–,–,–,–
N#Cc1cc(C2=Nc3ccc(Br)cc3NC(=O)C2)ccn1,inactive,inactive,inactive,inactive,inactive,inactive,–,–,–,–,–,–
Oc1cccc(C2NC(=S)Nc3cccc(F)c32)c1 (configuration not stated),inactive,inactive,inactive,inactive,inactive,inactive,–,–,–,–,–,–
CCC(C)(OC(C)=O)C(=O)O[C@H]1[C@H](OC(C)=O)[C@]2(CO)[C@H](O)[C@H](O)[C@]3(C)C(=CCC4[C@@]5(C)CC[C@H](O[C@@H]6O[C@H](C(=O)O)[C@@H](O)[C@H](O[C@@H]7OC[C@H](O)[C@H](O[C@@H]8OC[C@H](O)[C@H](O)[C@H]8O)[C@H]7O)[C@H]6O[C@@H]6O[C@H](CO)[C@@H](O)[C@H](O)[C@H]6O)C(C)(C)C5CC[C@]43C)[C@@H]2CC1(C)C (some centres not stated),–,–,–,–,–,–,-12.6% [at 9.52 µM],-15.3% [at 9.73 µM],-11% [at 11.6 µM],202% [at 11.5 µM],-1.71% [at 11.6 µM],22% [at 11.5 µM]
C[C@H]1CC[C@@]2(OC1)O[C@H]1CC3[C@@H]4CC[C@@H]5C[C@@H](O[C@@H]6O[C@H](CO)[C@@H](O[C@@H]7O[C@H](CO[C@@H]8OC[C@@H](O)[C@H](O)[C@H]8O)[C@@H](O[C@@H]8O[C@H](CO)[C@H](O)[C@H](O)[C@H]8O)[C@H](O)[C@H]7O)[C@H](O)[C@H]6O)CC[C@]5(C)C4CC[C@]3(C)[C@H]1[C@@H]2C (some centres not stated),inactive,inactive,–,–,–,–,–,–,2.09% [at 11.6 µM],133% [at 11.5 µM],2.05% [at 11.6 µM],17.1% [at 11.5 µM]
COc1ccc(S(=O)(=O)Nc2c(C)cc(C)cc2C)cc1,inactive,inactive,inactive,inactive,inactive,inactive,–,–,–,–,–,–
C=C1C(=O)O[C@@H]2/C=C(\C)CC/C=C(\C)CC[C@@H]12,inactive,inactive,inactive,inactive,inactive,inactive,–,–,–,–,–,–
COc1ccc(OC)c(-c2ccc(NC(=O)c3ccncc3F)cc2)c1,inactive,inactive,inactive,inactive,inactive,inactive,–,–,–,–,–,–
COc1c(C)cc(NC(=O)c2nn(Cc3ccc(F)cc3)c3c2CN(C(=O)c2ccc[nH]2)C[C@]3(C)C(N)=O)cc1C,inactive,inactive,–,–,–,–,–,–,2.65% [at 11.6 µM],108% [at 11.5 µM],0.489% [at 11.6 µM],7.9% [at 11.5 µM]
C=C(COC(=O)C(O)C(O)CN)C12OC1C1(C)C(=CC2=O)C(O)C(O)CC1C (configuration not stated),inactive,inactive,inactive,inactive,inactive,inactive,–,–,–,–,–,–
C=C1C(=O)O[C@@H]2[C@H]3C(C)=CC(=O)C3=C(C)[C@@H](OC(=O)/C(C)=C\C)[C@H](O)[C@@H]12,inactive,inactive,inactive,inactive,9.31 µM (active),inactive,–,–,–,–,–,–
COC(=O)c1cc(Br)cnc1N1CCC(NC2CCCCC2)C(O)C1 (configuration not stated),inactive,inactive,inactive,inactive,inactive,inactive,–,–,–,–,–,–

SMILES,Potency [1],Potency [2],Potency [3],Potency [4],Potency [5],Potency [6],"activity, negative = inhibition [1]","activity change, negative = inhibition [2]","activity change, negative = inhibition [3]","activity change, negative = thiol reactive [4]","activity, negative = inhibition [5]",redox activity (% of DA3003) [6]
c1cc(NCCc2c[nH]c3ccccc23)cc(Nc2ccncc2)c1,inactive,inactive,inactive,2.67 µM (active),inactive,inactive,–,–,–,–,–,–
CC(C)=CCCC1(C)C2CCC1(C)C(O)C2 (configuration not stated),inactive,inactive,inactive,29.9 µM (active),inactive,inactive,–,–,–,–,–,–
CC1(C)OC[C@H](NC(=O)Nc2ccc(Br)cc2Br)[C@H](c2ccccc2)O1,inactive,inactive,inactive,inactive,inactive,inactive,–,–,–,–,–,–
O=C(Nc1cccnc1)c1cc(-c2ccnc(F)c2)ccc1OCc1ccccc1,inactive,inactive,inactive,inactive,inactive,inactive,–,–,–,–,–,–
COc1ccc(CCO[C@@H]2O[C@H](CO[C@H]3OC[C@](O)(CO)[C@H]3O)[C@@H](OC(=O)/C=C/c3ccc(O)c(O)c3)[C@H](O[C@@H]3O[C@@H](C)[C@H](O)[C@@H](O)[C@H]3O)[C@H]2O)cc1OC,inactive,inactive,inactive,1.58 µM (active),inactive,inactive,–,–,–,–,–,–
CC(C)(C)NC(=O)[C@H]1CC[C@H]2[C@@H]3CC[C@H]4NC(=O)CC[C@]4(C)[C@H]3CC[C@]12C,inactive,inactive,inactive,inactive,inactive,inactive,–,–,–,–,–,–
CC#C[C@@H](CC(=O)O)c1ccc(OCc2ccc(CN3CCC4(C=Cc5ccccc54)CC3)s2)cc1,inactive,inactive,inactive,inactive,inactive,inactive,–,–,–,–,–,–
O=c1cc(N2CCOCC2)nc2c3ccccc3ccn12,inactive,inactive,inactive,inactive,inactive,inactive,–,–,–,–,–,–
Cc1ccc(-c2c(C(=O)CCl)n(CCCO)c3ncnc(N)c23)cc1,inactive,inactive,inactive,inactive,inactive,15 µM (active),–,–,–,–,–,–
C/C=C(/C)C(=O)O[C@H]1[C@H](OC(=O)/C(C)=C\C)[C@@]23C(CC1(C)C)[C@]1(CCC4[C@@]5(C)CC[C@H](O[C@@H]6O[C@H](C(=O)O)[C@@H](O)[C@H](O[C@@H]7O[C@H](CO)[C@H](O)[C@H](O)[C@H]7O[C@@H]7O[C@@H](C)[C@H](O)[C@@H](O)[C@H]7O[C@@H]7OC[C@@H](O)[C@H](O)[C@H]7O)[C@H]6O[C@@H]6O[C@H](CO)[C@H](O)[C@H](O)[C@H]6O)C(C)(C)C5CC[C@@]4(C)[C@]1(C)C[C@H]2O)O[C@H]3O (some centres not stated),–,–,–,–,–,–,-2.94% [at 9.52 µM],-2.35% [at 9.73 µM],4.78% [at 11.6 µM],718% [at 11.5 µM],3.76% [at 11.6 µM],13% [at 11.5 µM]
COC(=O)/C=C/C=C/C(=O)OC1C=C2COC(=O)C2(O)C2(C)CCCC(C)(C)C12 (configuration not stated),inactive,inactive,inactive,inactive,inactive,inactive,–,–,–,–,–,–
COc1ccc(NC(=O)C2C[C@H](C)CC[C@H]2C(C)C)cc1 (some centres not stated),inactive,inactive,inactive,inactive,inactive,inactive,–,–,–,–,–,–
CCn1c(=O)n([C@H]2CCCN(c3nccc(-c4cc5ccccc5o4)n3)C2)c2ccccc21,inactive,inactive,inactive,inactive,inactive,inactive,–,–,–,–,–,–
CCN(CC)C(=O)c1ccc(Nc2nc(OCC3CCCCC3)c3[nH]cnc3n2)cc1,inactive,inactive,inactive,inactive,inactive,inactive,–,–,–,–,–,–
NS(=O)(=O)Nc1ncnc(OCCOc2ncc(Br)cn2)c1-c1ccc(Br)cc1,inactive,inactive,inactive,inactive,inactive,inactive,–,–,–,–,–,–
Cc1noc(-c2ccc(-c3ccc(CC(=O)O)cc3)cc2)c1NC(=O)O[C@H](C)c1ccccc1Cl,inactive,inactive,inactive,inactive,9.53 µM (active),inactive,–,–,–,–,–,–
O=C(NCCN1CCC(n2c(=O)[nH]c3ccccc32)CC1)c1cc2cc(F)ccc2[nH]1,inactive,inactive,inactive,inactive,inactive,inactive,–,–,–,–,–,–
C=C1C(=O)O[C@@H]2[C@H]1CC[C@H](C)[C@]1(CCC(=O)O1)C2(C)O (some centres not stated),inactive,inactive,inactive,inactive,inactive,inactive,–,–,–,–,–,–
CCS(=O)c1nc(-c2cccc(OCc3ccccc3)c2)cc(C(F)(F)F)n1 (configuration not stated),inactive,inactive,inactive,inactive,inactive,inactive,–,–,–,–,–,–
CC(=O)OC1C(OC(=O)c2ccccc2)C2C(=C(C)CCC2(C)C)C23CCC(C)(C2)C(=O)CC13 (configuration not stated),inactive,inactive,inactive,inactive,inactive,inactive,–,–,–,–,–,–
CC(=O)c1ccc2c(c1)[C@H](NC(=O)c1ccc(F)c(Cl)c1)[C@H](O)C(C)(C)O2,inactive,inactive,inactive,inactive,inactive,inactive,–,–,–,–,–,–
